# Compounds without any hit were thinned out: in the full panel of roughly 83,000, 20% have a hit.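 96-well plates, one dose, 48 hours. Percent growth reported; active if below 10.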 Values without a mark were called inactive. Calls of active or inactive are those of the source.
# Test system: MDA-MB-468 breast
# Assay: NCI-60 one-dose screen, 48 h (100 = growth as untreated, 0 = no growth, -100 = all killed)
# Details: 10 µM unless noted
row,SMILES,growth
1,CN1CCN(Cc2ccc(NC(=O)c3cncc(C#Cc4cnc5ccc(N6CCOCC6)nn45)c3)cc2C(F)(F)F)CC1,-70.8% (active)
2,C#CCOc1ccc(C2=NN(CC3CC3)C3N=C(Cl)c4ncn(CC5CC5)c4N23)cc1OCC#C (stereo not given),66.2%
3,CCOc1cc(CCNS(=O)(=O)c2ccc(C)cc2)c(C(C)=O)cc1OCC,67.1% [100 µM]
4,CC(C)[C@@]12C[C@@H](OC(=O)[C@H]3CO3)[C@@](C)(O1)[C@@H]1CC[C@@H](C)[C@H]1[C@@H]2OC(=O)/C=C/c1ccccc1,85.8%
5,Cc1ccc(S(=O)(=O)N/N=C\c2cc(Cl)ccc2O)cc1,68.4%
6,C=CCNCCCN1C(=O)c2ccc3c4c(ccc(c24)C1=O)C(=O)N(CCCNCC=C)C3=O,-88.5% (active)
7,Cc1cc(CC(=O)O)n(C)c1C(=O)c1ccc(Cl)cc1,101%
8,COC(=O)C1C(O)C(C)C(O)C(C)C=C(C)C2=C3C(=C(C)C(=O)c4c(O)c(c(C)c(OC(C)=O)c43)NC(=O)C(C)=C/C=C\C(C)C(O)C(C)C1O)OCO2 (stereo not given),106%
9,C=C1C(=O)O[C@H]2[C@H]1CC/C(Cn1cc(-c3ccc(F)cc3)nn1)=C\CC[C@@]1(C)O[C@@H]21,-53.1% (active)
10,NC(CO)(CO)c1ccccc1,79.9%
11,Cc1c(C(N)=O)sc2c1c(=O)n(Cc1ccccc1)c1nnc(Nc3ccccc3)n21,108%
12,Clc1ccc(/C=C/c2nc(Nc3ccc(Cl)cc3)c3ccccc3n2)cc1,110%
13,COc1ccc(/C=C(/C(=O)N2CCN(Cc3ccccc3)CC2)c2cc(OC)c(OC)c(OC)c2)cc1O,20.4%
14,O=C(COCc1c(-c2ccccc2)no[n+]1[O-])Nc1ccc(C(=O)/C=C/c2ccc3c(c2)OCO3)cc1,98.7%
15,COc1ccc(-c2nc(SCC(=O)Nc3ccc(C(=O)/C=C/c4ccc(Cl)cc4)cc3)[nH]c(=O)c2C#N)cc1,39.4%
16,NS(=O)(=O)c1ccc(CCN=C=S)cc1,-6.54% (active)
17,COc1cc(C2C(C#N)=C(N)Oc3cc(O)ccc32)cc(OC)c1OC (stereo not given),-16% (active)
18,CCN(CC)CCCC(C)Nc1cnc(C(=O)Nc2ccc(Cl)c3cccnc23)cn1 (stereo not given),-28% (active)
19,COc1cc(Br)c(OC)cc1Br,95.5%
20,OC(Cc1cccnc1)c1ccccc1 (stereo not given),111%
21,O=[N+]([O-])c1cccc(/C=N/NC(=S)NC23CC4CC(CC(C4)C2)C3)c1,82.1%
22,C=CCNc1nc(O)c(/C=C2\C=Nc3ncccc32)s1,1.02% (active)
23,Cn1ccc(=O)c(C(=O)Nc2nsc3ccc([N+](=O)[O-])cc23)c1,87.1%
24,O=C(Nc1ccc(Br)cc1F)c1cc(Br)ccc1O,-13.6% (active)
25,CN(C)CCNC(=O)c1ccc(-c2nc3ccc4[nH]ncc4c3c3c2COCC3)cc1,-54.5% (active)
